# Experimental data as given in PubChem BioAssay (NCATS).
# Results filed as inconclusive are left out. Entries that show only a call come without a potency. Active and inactive are the calls of the source. Calls come from the whole dose curve; as a rule, active = well fitted curve in the direction sought with a large enough effect; inconclusive = small, poorly fitted or top-dose-only effect, or another doubt; inactive = no such curve, though single readings can be large; an effect the other way counts as inactive or inconclusive.
# Columns and labels:
# [1] = molecular target: Aldehyde dehydrogenase, mitochondrial (Homo sapiens) (UniProt P05091); assay: qHTS for Inhibitors of the Aldehyde Dehydrogenase Family (ALDH2) Primary screen (AID 2061308); note: nearly all actives have a fitted effect of over 55% in size
# [2] = molecular target: Retinaldehyde dehydrogenase 3 (Homo sapiens) (UniProt P47895); assay: qHTS for Inhibitors of the Aldehyde Dehydrogenase Family (ALDH1A3) Primary screen (AID 2061315)
Structure (SMILES),Potency [1],Potency [2]
O=S(=O)(c1ccc2c(c1)OCCO2)N1CCN(S(=O)(=O)c2cccc[n+]2[O-])CC1,inactive,inactive
Cc1cc2c(s1)c1cnn(Cc3cc(OC(F)(F)F)ccc3F)c(=O)c1n2C,inactive,inactive
Cc1cc(N[S+](=O)([O-])c2ccc(NC(=O)Cc3ccc4c(c3)CCO4)cc2)no1,inactive,inactive
CCOC(=O)c1[nH]c2c(c1C)C(=O)CCC2,inactive,inactive
O=C(Nc1ccc(S(=O)(=O)Nc2nccs2)cc1)C1CCC2(CCC2)CC1,inactive,inactive
CC(C)c1ccccc1-c1ncc(F)c(NCC2CCN(c3cnccn3)C2)n1 (stereo not given),inactive,inactive
CC1(C)CCCC2(C)C1C(OC(=O)/C=C/C=C/C=O)C=C1COC(=O)C12O (stereo not given),inactive,inactive
Cc1cc(NS(=O)(=O)c2cc3c(cc2F)NC(=O)CC3)ccc1F,inactive,inactive
Cc1cc(C)nc(NC(=S)N2CCN(c3cccc(C(F)(F)F)n3)CC2)c1,inactive,inactive
COc1cc2nc(Nc3ccccc3)nc(NC3CC3)c2cc1OC,inactive,inactive
O=C(O)c1ccc(-c2ccc3ncnc(NCc4nccs4)c3c2)o1,inactive,inactive
Fc1ccc(-c2nnc(CCCCSc3nnc(-c4cccc5ccccc45)o3)o2)cc1,inactive,inactive
CCOc1ccc(C(=O)Oc2ccc(-c3nc4ccccc4[nH]3)cc2)cc1,inactive,inactive
CC(=O)Nc1nc(-c2ccc3c(c2)CCN3C(=O)c2ccccc2C)c(C)s1,inactive,inactive
O=C(Cc1nnc(-c2nc3ccccc3[nH]2)o1)Nc1cc(C(F)(F)F)ccc1Cl,inactive,inactive
